Source: PubChem (National Center for Advancing Translational Sciences (NCATS))
The entries come from a sample that favours hits as a whole.
BLM inh: inhibitors of human Bloom syndrome helicase BLM. P54132. recombinant BLM DNA unwinding, fluorescence dequenching. Potency, µM (series often up to 56.1 µM), for inactives: top-dose activity change, negative = inhibition, hits mostly inhibitors. 350,000 tested, 0.2% active. AID 2528;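 also: plate controls were vehicle for no effect and no enzyme for full effect; nearly all actives have a fitted effect of over 35% in size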
RECQ1 helicase: blocks DNA unwinding by human RECQ1. Potency, µM (top dose mostly 57.3 µM), inactives show top-dose activity, negative = inhibition, hits mostly inhibitors. 240,000 tested, 0.54% active. RECQ1 DNA unwinding, red fluorescence kinetic read;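 also: plate controls were vehicle for no effect and no enzyme for full effect; nearly all actives have a fitted effect of over 30% in size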
Target sequence (P46063 whole entry, looked up): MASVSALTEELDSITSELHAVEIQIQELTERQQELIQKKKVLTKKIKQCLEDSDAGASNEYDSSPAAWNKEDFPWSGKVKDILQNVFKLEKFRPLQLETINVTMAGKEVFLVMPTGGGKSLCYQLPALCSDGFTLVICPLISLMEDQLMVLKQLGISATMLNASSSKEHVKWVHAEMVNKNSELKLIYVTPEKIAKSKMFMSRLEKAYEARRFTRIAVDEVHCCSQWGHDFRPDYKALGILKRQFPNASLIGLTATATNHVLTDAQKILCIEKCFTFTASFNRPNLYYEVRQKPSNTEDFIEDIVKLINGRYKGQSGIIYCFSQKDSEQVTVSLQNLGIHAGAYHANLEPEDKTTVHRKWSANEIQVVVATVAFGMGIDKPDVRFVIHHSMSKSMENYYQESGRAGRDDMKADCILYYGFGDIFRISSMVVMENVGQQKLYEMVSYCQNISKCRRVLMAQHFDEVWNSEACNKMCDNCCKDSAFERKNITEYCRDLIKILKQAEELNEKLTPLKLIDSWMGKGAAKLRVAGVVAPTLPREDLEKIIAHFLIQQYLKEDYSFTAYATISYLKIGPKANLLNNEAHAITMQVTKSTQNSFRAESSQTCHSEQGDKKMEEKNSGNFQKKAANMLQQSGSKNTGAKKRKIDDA
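50 nM RECQ1T1 preincubated 15 min with compound in Tris pH 8.0 buffer with MgCl2, DTT, Tween-20 and 2.5 ug/ml poly(dI-dC); started with 200 nM TAMRA/BHQ-2 forked duplex and 2 mM ATP. Unwinding read as fluorescence (525/598 nm), two reads 2 h apart.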
L3MBTL1 block: inhibitors of human L3MBTL1; Q9Y468; AlphaScreen L3MBTL1–H3K9me1 peptide binding; Potency, µM (highest dose often 57.1 µM), inactives show at the top dose activity, negative = inhibition, most hits filed as inhibitors; 230,000 tested, 0.66% active; AID 485360; also: nearly all actives have a fitted effect of over 60% in size
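AlphaScreen proximity signal between nickel-chelate acceptor and streptavidin donor beads (final 10 ug/mL) reports binding of 50 nM L3MBTL1 to 75 nM biotin-H3 K9me1 peptide; complex incubated with compounds 30 min at room temperature; cefsulodin titration as control.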
TDP1 inh: inhibitors of human tyrosyl-DNA phosphodiesterase TDP1. 350,000 tested, 0.28% active. recombinant TDP1, AlphaScreen DNA substrate cleavage. AID 485290. Potency, µM (doses to about 130 µM), for inactives: at the highest dose activity change, negative = inhibition, usual class: inhibitors. Q9NUW8; also: nearly all actives have a fitted effect of over 40% in size
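Steps: enzyme plus compound, 15 min RT; add biotin/phosphotyrosine-FITC oligonucleotide (15 nM final), react 5 min; add donor/acceptor beads (10 ug/ml final), 10 min; read AlphaScreen. Tdp1 at 1 nM final.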
APE1 inh: blocks human APE1 abasic DNA cleavage. P27695. 350,000 tested, 0.35% active. Potency, µM (doses to about 65.8 µM), for inactives: at the highest dose activity change, negative = inhibition, actives largely listed as inhibitors. recombinant APE1, TAMRA/BHQ-2 abasic DNA cleavage fluorescence;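 also: plate controls were vehicle for no effect and reference inhibitor for full effect; nearly all actives have a fitted effect of over 55% in size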
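Kinetic fluorescence read (525 ex/598 em nm, three reads 60 s apart) of AP-site incision; signal = third minus first read. Enzyme 0.75 nM, dual-labelled THF duplex 50 nM, compound preincubation 15 min RT.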
JMJD2E inh: inhibitors of human JMJD2E histone demethylase. Potency, µM (doses to about 57.1 µM), for the others: at the highest dose activity change, negative = inhibition, most hits filed as inhibitors. JMJD2E catalytic domain, FDH-coupled NADH fluorescence (FDH is formaldehyde dehydrogenase). 230,000 tested, 1.6% active; active = well fitted inhibition curve with a large enough effect, not every such curve was filed as active; inconclusive = small, poorly fitted or top-dose-only effect, or another doubt; inactive = no such curve, though single readings can be large or run the other way;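 also: 0% = wells with enzyme and -100% = buffer wells without enzyme; nearly all actives have a fitted effect of over 50% in size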
Numbers without * were called inactive; i = inactive; ? = inconclusive; . = no result shown; [ ] = dose if it differs, or a comment. Unless noted, calls follow the shape of the dose curve; as a rule, active = well fitted curve in the direction sought with a large enough effect; inconclusive = small, poorly fitted or top-dose-only effect, or another doubt; inactive = no such curve, though single readings can be large; an effect the other way counts as inactive or inconclusive. Unless noted, % is scaled to controls: 0 for no effect and ±100 for the full control effect; potency is read from the fitted curve at half-maximal effect.

SMILES	BLM inh	RECQ1 helicase	L3MBTL1 block	TDP1 inh	APE1 inh	JMJD2E inh
O=S(=O)(NCCc1csc2nc(-c3ccc(F)cc3)nn12)c1ccc(Oc2ccccc2)cc1	-2.1%	.	.	5.2%	.	.
O=c1c(O)c(-c2ccc(O)c(O)c2)oc2c(OC[C@@H]3O[C@@H](O)[C@@H](O)[C@H](O)[C@H]3O)c(O)cc(O)c12	0.9%	-12.0%	.	.	2.51µM*	5.01µM*
O=C(CSc1nc2ccc(Nc3nc(N4CCCC4)nc(N4CCCC4)n3)cc2s1)NCc1ccco1	-6.1%	i	.	.	8.4%	20µM*
CCOc1ccc(C(=O)N/N=C/c2ccc(-c3ccc(S(=O)(=O)Nc4ncccn4)cc3)o2)cc1	-11.4%	?	.	-8.8%	-7.3%	?
N#CC(C#N)=C1C=C2C=C(N3CCCCC3)CCC2CC1 (centres undefined)	-21.1%	28.2µM*	-9.1%	8.0%	9.2%	-28.8%
O=C(NC(=S)Nc1ccccc1N1CCCC1)c1ccc([N+](=O)[O-])cc1	-13.8%	-2.0%	7.08µM*	1.2%	3.5%	-1.9%
CC(=O)Nc1ccc(-c2cn3cc(C)ccc3n2)cc1	1.2%	-3.5%	3.4%	-0.6%	-6.6%	?
Oc1ccc(N=Cc2ccc(O)c(O)c2)cc1	28.2µM*	i	8.91µM*	0.0%	6.9%	0.631µM*
O=C(CSc1nc2c([nH]c3ccccc32)c(=O)n1-c1ccccc1)N1CCCCC1	-1.1%	.	.	0.0%	.	.
O=C1CCCC/C1=N\Nc1ccc(C2CCCCC2)cc1	-12.0%	-9.5%	2.8%	7.1%	21.2%	-6.5%
CCNc1nc(C#N)nc(Nc2ccccc2)n1	.	.	.	0.0%	.	.
N#CC(c1ccccc1O)N1N=C(c2ccccc2)CC1c1ccccc1 (centres undefined)	-15.5%	-4.4%	35.6%	1.2%	-1.6%	31.6µM*
CN(C)c1ccnc(C(=O)O)c1	-13.8%	-17.9%	.	2.6%	13.4%	2.82µM*
COc1ccc(-c2nn(-c3ccccc3)cc2C(=O)O)cc1	0.0%	-9.1%	33.7%	3.7%	?	-1.2%
CCc1ccc(N2CC(C)Cn3c2nc2c3c(=O)n(CC(=O)O)c(=O)n2C)cc1 (centres undefined)	-3.0%	.	.	-0.6%	.	.
CC(=O)Nc1ccc(SCC(=O)c2ccc(Br)s2)cc1	-13.2%	.	.	9.2%	29.4%	.
Oc1ccc(C=Nc2cccc3ncccc23)c(O)c1	-7.4%	-5.9%	-8.2%	6.9%	-5.1%	?
NCCCC[C@H](NC(=O)[C@H](Cc1c[nH]c2ccccc12)NC(=O)[C@H](CC(=O)O)NC(=O)[C@H](Cc1cnc[nH]1)NC(=O)[C@H](CO)NC(=O)[C@H](Cc1c[nH]c2ccccc12)NC(=O)[C@H](Cc1cnc[nH]1)NC(=O)[C@@H]1CCC(=O)N1)C(=O)N1CCC[C@H]1C(=O)NCC(N)=O	-2.3%	-15.5%	.	13.4%	-1.4%	.
O=C1/C(=C\c2ccco2)SC(=S)N1c1ccc(O)cc1	33.7%	-19.6%	?	5.1%	4.3%	?
Clc1ccccc1-c1nnc2sc(-c3ccco3)nn12	1.9%	-4.8%	4.5%	5.1%	4.7%	6.1%
Cc1cccc(C(=O)NC2CCN(C#N)CC2)c1	.	.	.	-0.6%	.	.
C[C@H](NC(=O)CNC(=O)[C@@H](NC(=O)[C@H](Cc1ccccc1)NC(=O)CNC(=O)CNC[C@@H](N)Cc1ccccc1)[C@@H](C)O)C(=O)N[C@@H](CCCN=C(N)N)C(=O)N[C@@H](CCCCN)C(=O)N[C@@H](CO)C(=O)N[C@@H](C)C(=O)N[C@@H](CCCN=C(N)N)C(=O)N[C@@H](CCCCN)C(N)=O	18.8%	-5.7%	.	15.4%	4.1%	.
CC(C)C(=O)c1ccc(O)c(O)c1	0.4%	?	2.6%	2.7%	6.6%	25.1µM*
CNC(C)[C@@H]1CC[C@@H](N)[C@@H](O[C@H]2[C@H](O)[C@@H](O[C@H]3OC[C@](C)(O)[C@H](NC)[C@H]3O)[C@H](N)C[C@@H]2N)O1 (some centres undefined)	.	.	.	.	3.1%[21 µM]	.
COc1ccc(-c2nnc3ccc(SCC(=O)Nc4nccs4)nn23)cc1OC	13.1%	-2.2%	6.8%	-3.2%	3.2%	0.2%
SMILES	BLM inh	RECQ1 helicase	L3MBTL1 block	TDP1 inh	APE1 inh	JMJD2E inh
COc1ccc(CNC(=O)c2cc3c(=O)n4ccccc4nc3n(Cc3cccnc3)c2=N)cc1	-10.2%	14.1µM*	.	-1.6%	16.4%	?
Cc1ccc(C)c(OCC(=O)NC(Cc2c[nH]c3ccccc23)C(=O)O)c1 (centres undefined)	-0.1%	i	-14.6%	-3.5%	?	?
COc1cccc2c(SCC(=O)N/N=C/c3ccc(O)cc3O)cc(C)nc12	-6.5%	-7.2%	?	8.6%	3.9%	28.2µM*
O=c1c(-c2ccc(Cl)cc2)nc2cnc(N3CCOCC3)nc2n1Cc1ccc(F)cc1	-1.4%	-13.2%	.	.	-1.0%	.
COc1ccc(-c2nnc3n2N=C(c2ccc(OC)c(OC)c2)CS3)c(OC)c1	-5.2%	-2.0%	.	12.1%	-5.1%	.
CC(C)(C)c1nnc(N/N=C/c2cc(Br)ccc2O)n(N)c1=O	-7.9%	-19.7%	?	10.5%	5.4%	22.4µM*
O=C(CSc1nc2c(cnn2-c2ccc(F)cc2)c(=O)[nH]1)N1N=C(c2cccs2)CC1c1ccc(F)cc1 (centres undefined)	0.1%	1.4%	3.5%	1.3%	-0.8%	5.01µM*
N[C@@H](CCCCNC(=O)CCCC[C@@H]1SC[C@H]2NC(=O)N[C@H]12)C(=O)O	-0.9%	-12.8%	.	29.2%	10.2%	.
Cc1cc(O)c2c(c1O)C(=O)C(O)=C(O)C2=O	-27.9%	10µM*	.	-12.5%	6.31µM*	?
NCCNCCN	-1.6%	5.62µM*	.	3.0%	3.55µM*	.
O=C(CNC(=O)c1ccccc1)OC(C(=O)Nc1ccc2c(c1)OCO2)c1ccccc1 (centres undefined)	.	.	.	0.2%	.	.
Cc1c(C(=O)N/N=C/c2ccc(-c3ccccc3[N+](=O)[O-])o2)sc(N)c1C#N	7.94µM*	-9.5%	-1.9%	.	1.3%	1.9%
COc1ccc2nc(NC(=O)c3cc(=O)c4cc(C)c(C)cc4o3)sc2c1	2.5%	.	.	7.4%	.	.
O=C(CSc1nccc(=O)[nH]1)NC1CCCc2ccccc21 (centres undefined)	-4.7%	-0.9%	7.8%	1.2%	2.9%	-0.4%
Cn1c(=O)c(C(=O)COC(=O)c2cc(-c3ccco3)nc3ccccc23)c(N)n(Cc2ccccc2)c1=O	?	31.6µM*	?	0.9%	?	?
C=CCn1nc([N+](=O)[O-])nc1Sc1cccc2cccnc12	4.3%	-0.8%	28.2µM*	5.6%	-5.5%	-6.3%
Cc1nc2ccccc2c(=O)n1/N=C/c1ccc2ccccc2c1O	-0.9%	-0.4%	31.6µM*	9.5%	-0.5%	?
COc1ccccc1C(=O)NC(=S)/C=C1/N(C)c2ccccc2C1(C)C	-9.0%	-8.7%	12.6µM*	3.4%	7.5%	-0.1%
O=C(COC(=O)/C=C/c1ccco1)NCCc1ccccc1	-8.6%	i	-22.7%	28.2µM*	?	7.8%
COc1ccc(/C=N\NC(=O)c2cc(O)c(O)c(O)c2)cc1CN1CCN(c2ccc(F)cc2)CC1	-16.9%	-5.4%	-26.4%	-0.6%	?	3.98µM*
Oc1ccc(C2CNCc3sccc32)cc1O (centres undefined)	.	0.4%	-1.9%	10.9%[56.1 µM]	-4.3%	25.1µM*
